Only some compounds are listed: those with a hit (about 4.3% of all), similar ones and a draw of the others.
ADAM10 inh: inhibits human ADAM10. O14672. recombinant ADAM10, EDANS/DABCYL FRET peptide cleavage, 3 h. AID 720582. 0.62% of 370,000 active. inhibition, % at 7 µM;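 active = inhibition above a per-campaign cutoff equal to the mean of compounds falling between control-based bounds plus 3 SD, cut at about 20% in these data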;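 note: 0% = DMSO wells while the 100% control is not disclosed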
NR3A LBD binder: modulators (binders) of human NR3A ligand-binding domain; NR3A LBD differential scanning fluorimetry, Tm shift; 0% = protein alone, 100% = glycine-bound protein; Tm shift relative to glycine control, % at 25 µM; 2.5% of 340,000 active;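 active = melting temperature shift of at least 10% of the positive control shift, at one fixed dose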
ADAM17 inh: inhibits human ADAM17 | P78536 | inhibition, % at 6.95 µM | recombinant ADAM17, EDANS/DABCYL FRET peptide cleavage | 0.83% of 370,000 active;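 active = inhibition above the mean of compounds lying between control limits plus 3 SD, set per campaign, cut at about 8.5% in these data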;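 note: 0% = DMSO-only wells as the low control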
Target sequence (P78536 215-824 limits assumed): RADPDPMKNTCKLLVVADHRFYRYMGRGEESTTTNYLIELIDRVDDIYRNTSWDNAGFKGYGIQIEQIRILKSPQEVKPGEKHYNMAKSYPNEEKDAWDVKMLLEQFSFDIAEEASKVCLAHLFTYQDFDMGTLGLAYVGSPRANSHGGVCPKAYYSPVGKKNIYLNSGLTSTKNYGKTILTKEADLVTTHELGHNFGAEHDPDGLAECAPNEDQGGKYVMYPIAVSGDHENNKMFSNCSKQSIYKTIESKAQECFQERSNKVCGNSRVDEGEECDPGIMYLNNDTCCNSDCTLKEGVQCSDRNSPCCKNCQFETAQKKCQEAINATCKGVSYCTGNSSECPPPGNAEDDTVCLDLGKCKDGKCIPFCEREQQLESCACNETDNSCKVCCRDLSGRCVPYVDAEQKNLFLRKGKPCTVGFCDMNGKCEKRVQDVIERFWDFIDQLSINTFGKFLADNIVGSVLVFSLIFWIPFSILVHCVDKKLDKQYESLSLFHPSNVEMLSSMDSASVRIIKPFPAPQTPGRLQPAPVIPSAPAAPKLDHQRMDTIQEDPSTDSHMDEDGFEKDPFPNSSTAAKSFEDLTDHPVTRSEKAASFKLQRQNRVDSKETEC
HGIII-sPLA2 inh: Blocks human group III sPLA2 activity; AID 743126; 0.56% of 370,000 active; inhibition, % at 12.2 µM; QFRET BODIPY PC-A2 liposome hydrolysis, fluorescence; Q9NZ20;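 active = inhibition above mean plus 3 SD of compounds lying within the high and low control bounds, cut at about 19% in these data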;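 note: 0% = median of test compound wells and 100% = no enzyme DMSO wells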
FAS-TE inh: FAS thioesterase (human) inhibition; P49327; recombinant FAS-TE, OMFH fluorogenic substrate, fluorescence endpoint; inhibition, % at 15 µM; 0.67% of 360,000 active; AID 602261;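 active = compounds whose normalised, plate-corrected inhibition of enzyme fluorescence in the single-dose primary screen is 50% or more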;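 note: 0% = DMSO with enzyme and 100% = substrate without enzyme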
The depositor's hits bear a star; / = no result shown.

SMILES	ADAM10 inh	NR3A LBD binder	ADAM17 inh	HGIII-sPLA2 inh	FAS-TE inh
NC(=S)N/N=C/c1c[nH]c2ccc(OCc3ccccc3)cc12	/	10*	/	/	-3
COC(=O)[C@H](CCSC)NC(=O)Cn1cnc2c(OCc3ccccc3)ncnc21	-5	1	1	-1	-6
COC(=O)C1=C(C(=O)OC)[C@@H]2N(C)c3ccccc3[C@@]23C[C@@H](CO)N(C(=O)NCCBr)C3=N1	2	1	-1	-4	52*
COc1ccc(CCC[C@@H](CCC(=O)N(c2ccccc2)c2ccccc2)CCc2ccccc2)cc1	-17	/	-7	9	/
Cc1ccc(C(=O)Nc2ccc(S(=O)(=O)N3CCOCC3)cc2)cc1Br	-4	34*	-2	14	37
CCc1nnc(NC(=O)c2ccc(-c3ccc(F)cc3)o2)s1	-13	16*	-7	3	3
CC(C)(C)CC(=O)NC(=S)Nc1ccccc1C(F)(F)F	14	14*	3	10	10
CC(C)(C)c1ccc(-c2nnc(SCC(=O)Nc3ccc4cn[nH]c4c3)n2-c2ccc(Cl)cc2)cc1	10	/	4	7	/
CC(=O)Nc1ccc(NC(=O)c2cc(-c3ccc(C)cc3O)n[nH]2)cc1	-3	30*	-4	-16	-5
CCOc1ccc(OCCC(=O)OC(C)C(=O)Nc2ccc(C(C)=O)cc2)cc1 (configuration not stated)	-5	20*	3	-16	6
N#Cc1cccc(N=c2ssnc2Cl)c1	-6	27*	-2	10	/
C=CCNc1cccc2c1S(=O)(=O)N[C@H](C)CO2	-5	/	-1	2	/
CCn1c(SCC(=O)Nc2ccc(C(C)C)cc2)nnc1-c1ccc(C(C)(C)C)cc1	-2	/	2	6	/
Cc1nn(CCCC(=O)NCCc2ccccc2)c(C)c1[N+](=O)[O-]	-2	0	-2	-2	40
CN(CC(=O)Nc1cccc(F)c1)C(=O)c1cccc2ccccc12	4	-2	2	-15	6
Cc1ccc(S(=O)(=O)N2CCCC2C(=O)Nc2nc3c(s2)CCCC3)cc1 (configuration not stated)	-3	-1	-4	-25	14
S=c1[nH]nc(COc2ccccc2)n1/N=C/C=C/c1ccccc1	-1	5	3	8	-3
O=C(O)CCCCCN1C(=O)/C(=C/c2cn(-c3ccccc3)nc2-c2cccs2)SC1=S	8	20*	3	-3	-45
CN(C)c1ccc(NC(=O)Nc2cccc(Cl)c2)cc1	4	22*	5	-9	7
O=C(COc1ccc(-c2ccccc2)cc1)N1CCN(C(=O)c2cccnc2)CC1	11	12*	0	1	-1
COc1cccc(CNC(=O)C2CCCN(c3ncccn3)C2)c1OC (configuration not stated)	-28	/	-8	-1	/
CCOc1ccc(OCC(=O)Nc2ccc(OC)cc2[N+](=O)[O-])cc1	4	-3	-2	5	-11
O=C(Nc1ccc2c(c1)oc1ccccc12)c1ccc2c(c1)OCO2	-1	25*	-2	0	-2
O=C(Cn1nc(-c2ccccc2)ccc1=O)NCCc1ccc(F)cc1	-2	/	0	-1	/
Cn1ccnc1C(=O)O[C@@H]1CCC[C@@]2(C(=O)N(Cc3ccccc3)c3ccccc32)[C@H]1NC(=O)CCc1ccccc1	7	/	3	8	/
SMILES	ADAM10 inh	NR3A LBD binder	ADAM17 inh	HGIII-sPLA2 inh	FAS-TE inh
CCN(CC)CC(=O)c1c[nH]c2ccccc12	-6	-1	-7	-1	-9
Cc1ccc(C)c(N2CCN(S(=O)(=O)c3ccc4c(c3)CC(=O)N4C)CC2)c1	3	-4	1	-15	32
Cc1nonc1NC(=O)CSc1nnc(-c2ccoc2C)n1C	14	20*	1	9	-3
COC(=O)CN1CCN(C(=O)c2nocc2C)CC1	-2	/	-1	3	/
Oc1ccccc1N=Cc1ccc[nH]1	6	-1	-2	4	-14
Cc1ccc(SCC(=O)Nc2ccc(-c3nc4ccccc4[nH]3)cc2)cc1	-7	35*	-2	-6	-10
COc1ccc(NC2CCCN(C(=O)CCc3scnc3C)C2)cc1 (configuration not stated)	-6	14*	-2	6	-9
